We go through six compounds from PubChem BioAssay (NCATS).

The subject of experiment [1] is Zika virus NS2B-NS3 protease (linked construct). Put plainly: Primary screen NINDS Rhodamine qHTS for Zika virus inhibitors (AID 1347160). Note: nearly all actives have a fitted effect of over 55% in size. Note: potency is the fitted concentration of half-maximal effect. In outline:
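Aprotinin served as in-plate control. Conditions: 25 nM linked NS2B-NS3, pH 8.0 Tris buffer, titrated compounds, 15 min preincubation and 15 min reaction with 1.5 microM Rhod110 substrate at room temperature.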

Experiment [2] is described as follows: HPAF-II Cancer Cell Toxicity qHTS against the NCATS CANVASS Library (AID 1347346). Note: series mostly up to about 38 µM; nearly all actives have a fitted effect of over 55% in size. The method in brief:
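First, HPAF-II cells are plated (1000 cells/well) and held 4 h at 37 degrees C. Next, compounds are pin-transferred as an 11-point series. After 72 h, CellTiter-Glo is added and luminescence measured.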
(In general: qHTS replaces the single test concentration by a dilution series.)

Experiment [3] is described as follows: OV-SAHO Cancer Cell Toxicity qHTS against the NCATS CANVASS Library (AID 1347348). Note: series mostly up to about 38 µM; nearly all actives have a fitted effect of over 55% in size. The method in brief:
(§1)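 Following a 4 h pre-incubation of 1000 seeded cells, compounds were pinned in an 11-pnt dilution series and left for 72 h; viability then came from CellTiter-Glo.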

Experiment [4] can be described thus: U-118MG Cancer Cell Toxicity qHTS against the NCATS CANVASS Library (AID 1347351). In outline:
as §1

Experiment [5] can be described thus: COV-362 Cancer Cell Toxicity qHTS against the NCATS CANVASS Library (AID 1347352). Note: series mostly up to about 38 µM. The method in brief: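 First, 1000 cells go into each well and rest for 4 hours. Next, an 11-point dilution range is pinned in. Plates then incubate 72 hours before CellTiter-Glo addition and luminescence reading.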
Experiment [6] in a line: HEK293 18hr Apoptosis Induction qHTS against the NCATS CANVASS Library (AID 1347357). In outline:
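HEK293 cells (500 per well, DMEM with 10% FBS) were treated with natural products, incubated 18 hours at 37 degrees C, then caspase-3/7 activity was read by Caspase-Glo luminescence after 15 min at room temperature.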

A short description of experiment [7]: HPAF-II 12hr Apoptosis Induction qHTS against the NCATS CANVASS Library (AID 1347358). The method in brief:
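Cells plated at 500 per well are dosed with compound and incubated 12 hours at 37 degrees C. Caspase-Glo 3/7 reagent is added and, after 15 min at room temperature, luminescence proportional to caspase activity is measured.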

Experiment [8] can be described thus: HEK293 24hr Apoptosis Induction qHTS against the NCATS CANVASS Library (AID 1347359). In outline: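 Caspase-3/7 activation measured as luminescence from the DEVD-based Caspase-Glo reagent, 15 min at room temperature, following 24-hour compound treatment of HEK293 cells.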
Experiment [9] can be described thus: HPAF-II 18hr Apoptosis Induction qHTS against the NCATS CANVASS Library (AID 1347360). The method in brief:
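HPAF-II cells (500/well, DMEM + 10% FBS) were exposed to compounds for 18 hours at 37 degrees C. Caspase-3/7 activity was then read by Caspase-Glo 3/7 luminescence after 15 min at room temperature.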

A short description of experiment [10]: HEK293 12hr Apoptosis Induction qHTS against the NCATS CANVASS Library (AID 1347361). In outline:
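Read-out: Caspase-Glo 3/7 luminescence (DEVD substrate), 15 min RT. Preceded by 12 h compound exposure of HEK293, 500 cells/well, 11-pt qHTS titration; doxorubicin titration as control.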

Experiment [11] concerns the target Luciferin 4-monooxygenase (Photinus pyralis) (UniProt P08659). Put plainly: Firefly luciferase counterscreen qHTS: Assay Interference Panel against the NCATS CANVASS Library (AID 1347363). Note: series mostly up to about 57 µM. The method in brief:
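Luminescence inhibition readout: compounds (11-point qHTS) sat 15 min at room temperature with substrate mix (0.013 mM luciferin and ATP), then firefly luciferase was added and signal read 5 min later.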

Experiment [12] in a line: MCF7 Cancer Cell Toxicity qHTS against the NCATS CANVASS Library (AID 1347369). In outline: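 MCF7, 500 cells/well; cpds 11-pt qHTS; 72 hr, 37C/5% CO2; CellTiterGlo ATP luminescence.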
Experiment [13] can be described thus: J3T Cancer Cell Toxicity qHTS against the NCATS CANVASS Library (AID 1347371). The method in brief: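 Luminescence from CellTiterGlo, reporting cellular ATP, serves as the viability measure after 72 hr compound treatment of J3T canine glioma cells seeded at 500 cells/well.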
Experiment [14] has as its target Nuclear receptor subfamily 1 group I member 3 (Homo sapiens) (UniProt Q14994). Put plainly: qHTS for Constitutive Androstane Receptor (CAR) Antagonist screened against the NCATS CANVASS Library (AID 1347372).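 Note: cells stimulated with 50 nM CITCO agonist so inhibition reflects antagonism; series mostly up to about 46 µM.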 In outline:
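Antagonist mode: compound added alongside 50 nM CITCO to HepG2-hCAR-CYP2B6 reporter cells, 24hr at 37C. Viability by CellTiter-Fluor fluorescence, then CAR-driven luciferase by ONE-Glo luminescence.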

Experiment [15] is described as follows: qHTS for Inflammasome Signaling Inhibitors: IL-1-beta AlphaLISA screen against the NCATS CANVASS Library (AID 1347379).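 Note: human THP-1 cells primed with LPS then triggered with ATP.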 In outline: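 Secreted IL-1B from human THP-1 cells quantified by AlphaLISA 16 hr after compound addition (final up to 57.5 uM). A 1 hr compound pretreatment preceded inflammasome activation with 250 ng/mL LPS plus 1.25 mM ATP (final).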

Experiment [16] in a line: Inflammasome Signaling qHTS Counterscreen: IL-1-beta AlphaLISA counterscreen against the NCATS CANVASS Library (AID 1347381).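 Note: cell-free check with purified IL-1β in medium and no THP-1 cells; series mostly up to about 57 µM.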 The method in brief:
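Purified IL-1-beta (4 pg/well) + compound, 11-pt conc. series; acceptor beads 6 ug/mL + biotin-Ab 0.6 nM final, 1 h RT; SA-donor 24 ug/ml final, 30 min dark RT; read ex 680/em 615.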

Experiment [17] is described as follows: Cytotoxicity qHTS for assessment of Hepg2 cells membrane integrity screened against the NCATS CANVASS Library (AID 1347387). In outline:
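Cells were seeded at 2000 per well and left overnight to attach. Compounds were pin-transferred to give 0.59 nM - 46 uM in an 11-point series and incubated 5 hr at 37C. CytoTox-ONE reagent was added and, after 10 min at room temperature, fluorescence (ex 560, em 590 nm) was read.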

The nature of experiment [18]: Vero-766 cells viability qHTS against the NCATS CANVASS Library: Counterscreen for Zika virus inhibition assay (AID 1347394). Note: nearly all actives have a fitted effect of over 60% in size. Note: potency is the fitted concentration of half-maximal effect. The method in brief: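 Uninfected Vero 766 (African green monkey) cells, 1000/well, attached overnight, then exposed 72 h at 37C to compounds (11-point qHTS). Viability read by CellTiter-Glo luminescence; media-only wells served as 100% inhibition.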

A short description of experiment [19]: qHTS for ATAD5 Antagonist screened against the NCATS CANVASS Library (AID 1347370).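 Note: HEK293T cells carrying an ATAD5 luciferase reporter co-treated with 10 µM 5-fluorouridine; series mostly up to about 46 µM; nearly all actives have a fitted effect of over 65% in size.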 The method in brief:
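Compounds (11-point) co-dosed with 10 µM 5-FUrd for 16 h at 37 °C onto HEK293T-ATAD5 luciferase reporter cells. Viability measured by CellTiter-Fluor fluorescence, then ATAD5 reporter signal by luminescence.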

The nature of experiment [20]: 10-beta competent E. coli microbial cell viability qHTS against the NCATS CANVASS Library (AID 1347376). Note: series mostly up to about 46 µM. In outline: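 Bacterial suspension diluted to 0.2 OD was dosed with compounds, 11-point series, then held overnight at 37C. BacTiter-Glo reagent was added, and after 20 min at room temperature ATP-dependent luminescence was measured.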

A number with no mark means an inactive call. Results filed as inconclusive are left out. Active and inactive are the calls of the source. Calls come from the whole dose curve; as a rule, active = well fitted curve in the direction sought with a large enough effect; inconclusive = small, poorly fitted or top-dose-only effect, or another doubt; inactive = no such curve, though single readings can be large; an effect the other way counts as inactive or inconclusive.

Chain of Nuclear receptor subfamily 1 group I member 3 (Homo sapiens) (Q14994 whole entry, looked up): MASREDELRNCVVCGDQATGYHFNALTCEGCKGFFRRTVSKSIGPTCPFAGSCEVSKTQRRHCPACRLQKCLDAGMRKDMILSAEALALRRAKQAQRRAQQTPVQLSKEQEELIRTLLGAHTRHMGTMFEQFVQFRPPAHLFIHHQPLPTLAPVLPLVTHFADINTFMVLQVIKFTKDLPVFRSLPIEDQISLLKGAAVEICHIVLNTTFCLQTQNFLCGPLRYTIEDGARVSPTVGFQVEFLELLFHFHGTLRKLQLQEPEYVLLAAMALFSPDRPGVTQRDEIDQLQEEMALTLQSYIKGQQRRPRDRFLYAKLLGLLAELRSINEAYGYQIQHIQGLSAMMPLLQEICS
Chain of Luciferin 4-monooxygenase (Photinus pyralis) (P08659 whole entry, looked up): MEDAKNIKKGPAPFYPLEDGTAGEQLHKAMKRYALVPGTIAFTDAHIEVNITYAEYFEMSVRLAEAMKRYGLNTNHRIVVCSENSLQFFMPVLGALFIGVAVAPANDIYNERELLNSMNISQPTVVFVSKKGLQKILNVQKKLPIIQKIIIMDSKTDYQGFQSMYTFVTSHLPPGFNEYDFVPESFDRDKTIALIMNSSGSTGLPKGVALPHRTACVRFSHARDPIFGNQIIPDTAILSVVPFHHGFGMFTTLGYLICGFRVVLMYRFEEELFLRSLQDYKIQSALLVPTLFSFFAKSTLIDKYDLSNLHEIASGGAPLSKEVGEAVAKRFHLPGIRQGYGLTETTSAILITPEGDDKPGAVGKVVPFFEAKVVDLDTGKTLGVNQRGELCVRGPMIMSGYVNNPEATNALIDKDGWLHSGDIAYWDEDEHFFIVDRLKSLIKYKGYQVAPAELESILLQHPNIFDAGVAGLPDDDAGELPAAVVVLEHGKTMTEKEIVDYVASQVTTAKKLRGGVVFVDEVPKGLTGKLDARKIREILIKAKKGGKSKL

As to `CCCCCCC[C@@H](C/C=C/CCC(=O)NCCc1c[nH]c2ccccc12)OC`, the Potency in [1] was 49.3 µM (active); in experiment [18], 23.4 µM (active). In addition, the Potency entry in experiment [2], in [3], in [4], in experiment [5], in experiment [6] and in [7] was “inactive” throughout. Moreover, the Potency result in experiment [8], in experiment [9], in experiment [10], in experiment [11], in [12] and in experiment [13] was “inactive” in each case. Moreover, the Potency result in experiment [14] and in [15] was “inactive” each time. Further, the outcome in experiment [16] and in experiment [17] was inactive.

Consider `C[C@@H]1C(=O)[C@]23CC[C@H]1C[C@]21O[C@H]2C(C)(C)C=CC(=O)[C@@]23COC1=O`, for which the Potency in experiment [1] is 62.1 µM (active). In addition, the Potency result in experiment [2], in experiment [3], in [4], in experiment [5], in [6] and in experiment [7] was “inactive” each time. Also, the Potency entry in experiment [8], in experiment [9], in experiment [10], in experiment [11], in [12] and in [19] was “inactive” in each case. Also, the Potency result in experiment [13], in [14], in [15] and in experiment [18] was “inactive” each time. In addition, the call in [20], in experiment [16] and in experiment [17] was inactive.

For `OCc1ccc2ocnc2c1`, the Potency entry in experiment [1], in [2], in [3], in experiment [4], in experiment [5] and in [6] was “inactive” each time. Moreover, the Potency entry in [7], in experiment [8], in [9], in [10], in experiment [11] and in [12] was “inactive” each time. In addition, the Potency result in [19], in experiment [13], in experiment [14], in [15] and in experiment [18] was “inactive” in each case. Besides, the result in experiment [20], in experiment [16] and in experiment [17] was inactive.

On to `CC1C(=O)C23CCC1C[C@@]21O[C@H]2C(C)(C)C=CC(=O)[C@@]23COC1=O` (stereo partly drawn), for which the Potency result in [1], in experiment [2], in [3], in [4], in experiment [5] and in [6] was “inactive” each time. Moreover, the Potency result in experiment [7], in [8], in [9], in experiment [10], in experiment [11] and in [12] was “inactive” in each case. Besides, the Potency entry in [19], in experiment [13], in experiment [14], in experiment [15] and in experiment [18] was “inactive” in each case. In addition, the result in experiment [20], in experiment [16] and in experiment [17] was inactive.

As to `C=C1C[C@@]23C=CC(=O)[C@@](C)(CCCC(C)C(=O)O)[C@@H]2C[C@@H]1CC3` (stereo partly drawn), in experiment [1], the Potency was 44 µM (active). In addition, the Potency result in [2], in experiment [3], in [4], in [5], in experiment [6] and in experiment [7] was “inactive” throughout. Further, the Potency result in experiment [8], in [9], in experiment [10], in experiment [11], in experiment [12] and in experiment [19] was “inactive” in each case. Also, the Potency result in experiment [13], in experiment [14], in [15] and in [18] was “inactive” in each case. Moreover, the result in experiment [20], in experiment [16] and in [17] was inactive.

`CC12C[C@]3(O)O[C@@H](O1)[C@]1(COC(=O)c4ccccc4)[C@@H]3CC21OC1OC(CO)C(O)C(O)C1O` (stereo partly drawn): the Potency entry in [1], in experiment [2], in [3], in [4], in experiment [5] and in experiment [6] was “inactive” each time. Further, the Potency entry in experiment [7], in experiment [8], in experiment [9], in experiment [10], in experiment [11] and in [12] was “inactive” each time. Further, the Potency result in experiment [19], in experiment [13], in experiment [14], in [15] and in [18] was “inactive” in each case. Further, the call in [20], in experiment [16] and in experiment [17] was inactive.
